Experimental data published in PubChem BioAssay (Tox21).
Inconclusive results are not listed. Entries that show only a call come without a potency. Values without a mark were called inactive. Calls of active or inactive are those of the source. Unless noted, calls come from the whole dose curve; as a rule, active = well fitted curve in the direction sought with a large enough effect in the repeat runs; inconclusive = weak or mixed curves; inactive = no such curve, though single readings can be large; an effect the other way counts as inactive or inconclusive.

What was measured:
[1] = qHTS assay to identify small molecule antagonists of the vitamin D receptor (VDR) signaling pathway - cell viability counter screen (AID 743225); note: nearly all actives have a fitted effect of over 50% in size
Method in brief: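 Read-out: CellTiter-Glo luminescence measured 30 min after reagent addition at room temperature. Cells were VDR-bla HEK 293T exposed 16 h at 37C, 5% CO2, to compound with 3 nM final calcitriol agonist.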

[2] = qHTS assay to identify small molecule agonists of the NFkB signaling pathway (AID 1159509; active = well fitted curve in the direction sought with a large enough effect in the signal ratio in the repeat runs, not every such curve was filed as active; the % refers to the signal ratio; note: series mostly up to about 61 µM)
Method in brief: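 Agonist activity was read as beta-lactamase-driven FRET change (460 and 530 nm emission, 405 nm excitation) following 1.5 hr substrate loading at room temperature. Beforehand, ME-180 NFkB-bla reporter cells were treated with compounds for 5 hr at 37 C.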

[3] = qHTS assay to identify small molecule agonists of the NFkB signaling pathway - cell viability counter screen (AID 1159515; calls by dose curve; note: series mostly up to about 61 µM; nearly all actives have a fitted effect of over 55% in size)
Method in brief: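 Cells are seeded (2,000 NFkB-bla ME-180 per well), rested overnight, and dosed with DMSO-dissolved compounds for 5 hr at 37 C. Viability is then read by CellTiter-Glo luminescence after 30 min at room temperature.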

[4] = qHTS assay to identify small molecule agonists of the endoplasmic reticulum stress response signaling pathway (AID 1159516; active = well fitted activation curve with a large enough effect in the signal ratio in the repeat runs, not every such curve was filed as active; the % refers to the signal ratio)
Method in brief: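 Cells are seeded at 1,500 per well and incubated overnight. Compounds in DMSO are added for 5 hr at 37 C, then beta-lactamase FRET substrate for 2 hr at room temperature, and fluorescence at 460 and 530 nm is measured.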

[5] = qHTS assay to identify small molecule antagonists of the retinoid-related orphan receptor gamma (ROR-gamma) signaling pathway - cell viability counter screen (AID 1159520); note: nearly all actives have a fitted effect of over 50% in size
Method in brief: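 Tet-on ROR gamma CHO cells were given compounds for 2 hr, then doxycycline hyclate at 1 uM final, and incubated 16 hr at 37 C. Viability was measured as ATP content by CellTiter-Glo luminescence.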

[6] = molecular target: Nuclear receptor ROR-gamma (Homo sapiens) (UniProt P51449); assay: qHTS assay to identify small molecule antagonists of the retinoid-related orphan receptor gamma (ROR-gamma) signaling pathway (AID 1159521;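 note: CHO cells with doxycycline inducible ROR-gamma driving an RORE luciferase reporter; top concentration of the series differs between compounds; nearly all actives have a fitted effect of over 50% in size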)
Method in brief: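 CHO Tet-on RORγ, RORE-luc reporter. Cpd 2 h pre-incubation, then dox hyclate 1 uM final, 16 h, 37 C/5% CO2. ONE-Glo luminescence; decrease = antagonist.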

[7] = qHTS assay to identify small molecule agonists of the AP-1 signaling pathway - cell viability counter screen (AID 1159525; calls by dose curve; note: nearly all actives have a fitted effect of over 55% in size)
Method in brief: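 Same-well cytotoxicity counter screen of the Tox21 10K library in ME-180 cells. The readout is ATP-dependent luminescence after 5 h compound treatment. Data are normalised to DMSO and tetra n-octyl ammonium bromide controls.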

[8] = qHTS assay to identify small molecule agonists of the AP-1 signaling pathway (AID 1159526; calls by dose curve)
[9] = molecular target: Retinoic acid receptor RXR-alpha (Homo sapiens) (UniProt P19793); assay: qHTS assay to identify small molecule agonists of the RXR signaling pathway (AID 1159527; calls by dose curve; note: nearly all actives have a fitted effect of over 35% in size; note: potency is the fitted concentration of half-maximal effect)
Method in brief: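 Read-out: beta-lactamase FRET ratio (405 nm excitation, 460 and 530 nm emission) after 2 hr substrate loading at room temperature. Cells were RXR-alpha-UAS-bla HEK 293T treated with compounds for 16 hr in 2% charcoal-stripped FBS medium.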

[10] = qHTS assay to identify small molecule agonists of the RXR signaling pathway - cell viability counter screen (AID 1159529); note: series mostly up to about 77 µM; nearly all actives have a fitted effect of over 50% in size
Method in brief: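 HEK 293T RXRa-bla cells, 2% CS-FBS; 5 h settle; cpd 16 h 37 C, 5% CO2; CellTiter-Glo 30 min RT, luminescence. Tetraoctyl ammonium bromide as positive control.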

[11] = qHTS assay to identify small molecule antagonists of the retinoid acid receptor (RAR) signaling pathway - cell viability counter screen (AID 1159551); note: nearly all actives have a fitted effect of over 35% in size
Method in brief: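 Cells (C3RL4) are plated, incubated overnight, dosed with compound in DMSO, then given retinol at 1 uM final. After 6 h at 37 C, CellTiter-Glo is added and luminescence read following 30 min at room temperature.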

[12] = qHTS assay to identify small molecule agonists of the retinoic acid receptor (RAR) signaling pathway (AID 1159553)
Method in brief: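 Seed C3RL4 reporter cells at 1,000 per well and incubate overnight at 37 C. Add compounds in DMSO, incubate 6 hr. Add luciferase reagent, wait 30 min at room temperature, read luminescence.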

[13] = qHTS assay to identify small molecule antagonists of the retinoic acid receptor (RAR) signaling pathway (AID 1159552; note: nearly all actives have a fitted effect of over 50% in size)
Method in brief: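 Cells of the C3RL4 line were seeded, incubated overnight, then dosed with compounds in DMSO followed immediately by retinol (1 uM final). Six hours later luciferase detection reagent went in; signal was measured after 30 min at RT.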

Chain of Retinoic acid receptor RXR-alpha (Homo sapiens) (P19793 whole entry, looked up): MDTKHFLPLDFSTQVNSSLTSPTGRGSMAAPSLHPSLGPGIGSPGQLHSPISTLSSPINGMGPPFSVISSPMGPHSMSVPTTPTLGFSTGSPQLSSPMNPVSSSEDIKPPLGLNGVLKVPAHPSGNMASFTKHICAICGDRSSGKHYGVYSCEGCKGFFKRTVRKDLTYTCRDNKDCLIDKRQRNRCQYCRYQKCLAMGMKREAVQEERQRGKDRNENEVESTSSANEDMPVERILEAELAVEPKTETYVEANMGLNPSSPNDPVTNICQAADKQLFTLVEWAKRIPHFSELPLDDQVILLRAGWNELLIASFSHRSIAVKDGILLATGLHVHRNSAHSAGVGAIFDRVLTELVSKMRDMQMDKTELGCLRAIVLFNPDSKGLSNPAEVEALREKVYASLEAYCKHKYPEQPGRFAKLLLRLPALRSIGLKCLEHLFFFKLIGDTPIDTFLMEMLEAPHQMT

SMILES	Potency [1]	outcome [2]	Potency [3]	Potency [4]	Potency [5]	Potency [6]	Potency [7]	outcome [8]	Potency [9]	Potency [10]	Potency [11]	Potency [12]	Potency [13]
CCCCCCCCCCCCCCCC(=O)OCC	inactive	inactive	inactive	inactive	inactive	inactive	inactive	inactive	inactive	inactive	inactive	inactive	
CC(C)COC(=O)COc1cc(Cl)c(Cl)cc1Cl	inactive	inactive	inactive	inactive	inactive	inactive	inactive	inactive	inactive	inactive	inactive	inactive	inactive
CCCCCCCCCCCC(=O)OCC(O)CO (configuration not stated)		inactive	inactive	inactive	inactive	inactive	inactive	inactive	54.9 µM (active)		inactive	inactive	inactive
CC(C)C1CCC(C(=O)N[C@H](Cc2ccccc2)C(=O)O)CC1 (some centres not stated)	inactive	inactive	inactive	inactive	inactive	inactive	inactive	inactive	inactive	inactive	inactive	inactive	inactive
O=C(NC(Cc1cc(=O)[nH]c2ccccc12)C(=O)O)c1ccc(Cl)cc1 (configuration not stated)	inactive	inactive	inactive	inactive	inactive	inactive	inactive	inactive	inactive	inactive	inactive	inactive	inactive
